Measured values from PubChem BioAssay AID2315 (National Center for Advancing Translational Sciences (NCATS), 2010).
Screen size: about 290,000 compounds; about 27,000 (9.3%) were called active. The entries come from a sample that favours actives as a whole. Unmarked numbers belong to inactive results. Rule as the data show it: active = inhibition mostly above about 28% (no sharp cut-off); inactive = mostly below about 43%.

test: A qHTS for Small Molecule Inhibitors of Shiga Toxin; conditions: Vero cells, Shiga toxin protein synthesis inhibition reporter; at 38.7 µM, stronger effect = higher value; as to inhibition: 0% is about no effect

| Compound | inhibition |
| --- | --- |
| CC(NC(=O)c1ccc(N2CCNCC2)c([N+](=O)[O-])c1)C12CC3CC(CC(C3)C1)C2 (stereo unspecified) | -0.798% |
| O=C(c1cc2cc(Br)cc(Br)c2oc1=O)N1CCOCC1 | 11.8% |
| CCCn1cc(S(=O)(=O)c2ccc(C)cc2)c(=O)c2cc(OCC)ccc21 | 3.51% |
| COc1ccccc1N1CCN(C(=O)c2cc3c(-c4ccc(Cl)cc4)nn(C)c3s2)CC1 | 19.3% |
| CN(C)Cc1c(C(=O)N/N=C/c2ccccc2OCc2ccc(F)cc2)nnn1-c1nonc1N | -7.12% |
| COC(=O)C1(C)NC(c2ccccc2OC)C2C(=O)N(c3ccccc3)C(=O)C21 (stereo unspecified) | -11.2% |
| O=C(N/N=C/c1c(O)n(C2CC2)c(=S)[nH]c1=O)c1ccccc1Cl | 30.7% |
| CCOC(=O)c1c(S(=O)(=O)Nc2cccc(Cl)c2)c(C)n(C)c1C | -10.6% |
| COc1ccc(CC(NC(C)=O)C(=O)NC2CCN(C(=O)c3ccc(Cl)cc3)CC2)cc1 (stereo unspecified) | -3.77% |
| Cc1nc([N+](=O)[O-])cn1CC(=O)Nc1ccc2c(c1)OCO2 | -7.53% |
| COc1ccccc1Oc1ccc(N/C=C2/CCCC2=O)cc1 | 33.6% |
| CCc1ccccc1OCC(=O)Nc1ccc2c(c1)OCCO2 | 54.9% (active) |
| O=C(Cc1ccc(F)cc1)N/N=C/c1ccc2c(c1)OCO2 | 42.2% |
| O=c1[nH]c2ccc(S(=O)(=O)N3CCCC3)cc2[nH]1 | -12.3% |
| CCc1ccc(C(=O)NN=C2CCCCCC2)s1 | 50.4% (active) |
| CS(=O)(=O)c1ccccc1C(=O)Nc1ccc2sccc2c1 | -5.25% |
| COc1ccc(S(=O)(=O)N2CCOCC2)cc1C(=O)Nc1nc2ccccc2s1 | -1.04% |
| CCc1ccc2oc(-c3ccc(N)cc3)nc2c1 | 47.9% (active) |
| OC(CNC1CCCC1)COc1ccc(F)cc1 (stereo unspecified) | -14% |
| COc1cccc2cc(-c3cc(=O)oc4cc(C)c(O)cc34)oc12 | 0.992% |
| CC(=O)Nc1ccc(C(=O)Nc2nc(-c3cc(C)n(Cc4ccccc4)c3C)cs2)cc1 | -6.21% |
| COC(=O)c1ccc(CSc2nncn2N)cc1 | 26.1% |
| NS(=O)(=O)c1ccccc1NC(=O)c1c(O)c2ccccc2[nH]c1=O | 86% (active) |
| O=C(CN1CCc2cc3c(cc2C1)OCCCO3)Nc1ccccc1 | 18.6% |

| Compound | inhibition |
| --- | --- |
| CN(C)S(=O)(=O)c1cccc(NC(=O)Cc2ccsc2)c1 | -2.02% |
| COc1cc(NS(=O)(=O)c2ccc(NC(=O)c3ccc([N+](=O)[O-])cc3)cc2)ncn1 | -2.79% |
| CCc1ccccc1NC(=O)NCCN1CCCCC1 | -9.72% |
| S=C(NN=C1CCN(Cc2ccccc2)CC1)NC1CCCCC1 | 9.13% |
| CCCc1cc(=O)oc2c(C)c(OCC(=O)NCc3ccccn3)ccc12 | -5.37% |
| COC(=O)C1CCCCN1C(=O)c1ccc(OC2CCN(C(C)=O)CC2)c(OC)c1 (stereo unspecified) | 20.4% |
| CC(C)(C)n1ncc2c(=O)n(Cc3ccc(Cl)cc3)cnc21 | 33.8% |
| Oc1ccccc1N1CCN(C(=S)NCc2ccccc2)CC1 | 76.8% (active) |
| CC(C(=O)NC1CCCCC1)N1C(=O)c2cccc3cccc1c23 (stereo unspecified) | -6.55% |
| O=C1/C(=C/c2cccs2)CCc2ccccc21 | 85.4% (active) |
| COc1cccc(NC(=O)CN(C)C(=O)c2ccccc2CCc2ccccc2)c1 | 16.1% |
| CCCC[C@]12Cc3cc(OC)c(OC)cc3C(O1)C1=C(CC3(CCCCC3)OC1=O)O2 | inactive |
| Cc1cccc(OCC(=O)NCC(=O)N/N=C/c2ccc(N(C)C)cc2)c1 | -12.5% |
| O=C(NCc1ccccc1Cl)c1ccc2c(=O)n(CC3CCCO3)c(=S)[nH]c2c1 (stereo unspecified) | 28.6% |
| O=C(Nc1cccc2ccccc12)c1onc2c1CCCC2 | 80.7% (active) |
| CN1CCN(/N=C/c2ccc(-c3ccc([N+](=O)[O-])cc3)o2)CC1 | 46.8% (active) |
| COc1ccc(C(=O)Nc2ccc3c(c2)OCO3)cc1OC | 99% (active) |
| CCOC(=O)C1C(c2ccc(Cl)cc2)NC(=S)NC1(O)C(F)(F)F (stereo unspecified) | -9.88% |
| CCc1ccc(-c2nnn(Cc3nn[nH]n3)n2)cc1 | -3.04% |
| Cc1cnc(C(=O)N2CCCC(N3CCN(c4ccccc4F)CC3)C2)cn1 (stereo unspecified) | -6.28% |
| CN(Cc1nc2ccccc2s1)C(=O)c1ccc(F)cc1 | 27.2% |
| COc1ccccc1CNC(=O)C1CCN(S(=O)(=O)c2ccc3c(c2)CC(C)N3C(=O)C2CC2)CC1 (stereo unspecified) | -10.2% |
| CC(C)CCC(C)NC(=O)c1ccc2nccnc2c1 (stereo unspecified) | 95.5% (active) |
| COC(=O)c1cc(C)sc1NC(=O)CC1Nc2ccccc2NC1=O (stereo unspecified) | 46.2% |

| Compound | inhibition |
| --- | --- |
| O=C(c1ccccc1F)N1CCN(S(=O)(=O)c2ccc(Br)cc2)CC1 | -11.4% |
| CC(=O)c1ccc(N2CCN(S(=O)(=O)c3c(C)[nH]c(=O)[nH]c3=O)CC2)cc1 | 16.6% |
| CCOc1ccc(C2C(C#N)=C(N)N(N(C)C)C3=C2C(=O)CCC3)cc1 (stereo unspecified) | -5.92% |
| COc1ccc2oc(N)c(C=O)c(=O)c2c1 | 63.7% |
| CCOCCCNC(=O)C(NC(=O)CNC(=O)c1ccccc1)c1ccc(OC)cc1 (stereo unspecified) | -6.33% |
| Cc1cc(C(F)(F)F)n2ncc(-c3ccccc3)c2n1 | -2.7% |
| Cn1c(=O)c2c(SCC(=O)NCC3CCCO3)nc(CC(C)(C)C)nc2n(C)c1=O (stereo unspecified) | -7.65% |
| Cc1onc(-c2ccccc2Cl)c1C(=O)NCCn1ccc2ccccc21 | -2.64% |
| CCOC(=O)/C(C#N)=C/c1cn(CCC(=O)O)nc1-c1ccc(Br)cc1 | 2.95% |
| CC(=O)c1c(C)[nH]c(C(=O)COC(=O)c2cccc(S(=O)(=O)N(C)c3ccccc3)c2)c1C | 8.98% |
| COC(=O)C1[C@H]2SC(C)(C)C(C(=O)OC)N2C(=O)N1Cc1nc2ccccc2s1 (stereo partly specified) | 5.52% |
| CCOC(=O)c1ccc(NC(=O)CCn2c(=O)oc3ccccc32)cc1 | -8.48% |
| O=S(=O)(Cc1nnnn1-c1ccc(Br)cc1)c1ccc(F)cc1 | -1.52% |
| COc1ccc(CCNC(=O)CCc2cn(C)c3ccccc23)c(OC)c1 | -3.65% |
| CC(C)c1ccc(Cc2nnc(NCCCO)[nH]c2=O)cc1 | -6.37% |
| O=C(O)C1CCN(C(=O)OCc2ccccc2)CC1 | 80.9% (active) |
| COc1ccccc1-c1nc(C#N)c(N2CCC(C(N)=O)CC2)o1 | -15% |
| O=C(Nc1ccc2c(c1)OCCO2)c1ccc(Cl)c(S(=O)(=O)N2CCCCC2)c1 | 147% (active) |
| CSCCNC(=O)c1ccc2nc(Cc3ccccc3F)oc2c1 | 49.7% (active) |
| Cn1c(CNC(=O)c2ccco2)nnc1SCC(=O)N1CCN(c2ccccc2)CC1 | 4.34% |
| CCOCCCNC(=S)Nc1ccc2nc(N3CCN(CC)CC3)cc(C)c2c1 | 4.52% |
| CCOC(=O)C1CCN(C(=O)CN2C(=O)c3cccnc3Oc3ccc(C)cc32)CC1 | -9.03% |
| COc1cccc(/C=C2/SC(=S)N(CC(=O)NC3C=CS(=O)(=O)C3)C2=O)c1 (stereo unspecified) | 16.1% |
| O=C(CSc1nnc2ccccn12)c1ccccc1 | 74.7% (active) |

| Compound | inhibition |
| --- | --- |
| O=CN1CCN(C2CC(=O)N(c3ccc4c(c3)OCO4)C2=O)CC1 (stereo unspecified) | 19.5% |
| CCOc1ccc(OCc2ccc(C(=O)N(C)c3ccccc3)o2)cc1 | 13% |
| COc1cc(OC)cc(C(=O)Nc2nnc(SCC(=O)NCC3CCCO3)s2)c1 (stereo unspecified) | 4.36% |
| CN(C)C(=O)CCC(=O)N1CCCCC1C(=O)Nc1ccc(Oc2ccccc2F)cc1 (stereo unspecified) | -6.54% |
| Cc1ccc(S(=O)(=O)N(C)C)cc1NC(=O)COC(=O)C1COc2ccccc2O1 (stereo unspecified) | -6.06% |
| COc1cccc(-c2cc(C(=O)N/N=C/c3ccc(OC)c(COC(C)=O)c3)c3ccccc3n2)c1 | 13.2% |
| COc1ccc(-c2cc(C(=O)N(C)Cc3ccccc3)c3ccccc3n2)cc1 | -2.41% |
| COc1cc(CN2CCC(C(N)=O)CC2)ccc1OCc1ccccc1 | 50.5% (active) |
| COc1cc(/C=N\NC(=O)C2C(=O)NCC2c2ccccc2)cc(OC)c1O (stereo unspecified) | -11.2% |
| COc1cc(-c2c(-c3ccc4c(c3)OCO4)noc2C)ccc1F | 48.8% (active) |
| COc1cc(OC)c2c(c1C(CCN1CCCCC1)c1ccc(N(C)C)cc1)OC(=O)CC2c1ccc(N(C)C)cc1 (stereo unspecified) | -7.65% |
| COC(=O)c1ccc2c(C(C)(C)O)c(C(C)(C)O)[nH]c2c1 | 25.7% (active) |
| O=C(Nn1cnc2ccccc2c1=O)c1ccccc1 | 58.6% |
| COC(=O)C1=CN(c2ccc(F)c(F)c2)C=C(C(=O)OC)C1c1ccc([N+](=O)[O-])cc1 | 3.77% |
| C=CCn1c(SCc2ccc(C(=O)NCCO)cc2)nc2ccccc2c1=O | -5.58% |
| COc1cccc(CSc2nc3nc(C)cc(C)n3n2)c1 | -3.55% |
| O=C(Nc1ccc(Cl)cc1)Nc1ccc(Oc2cccnc2)nc1 | 51.4% (active) |
| Oc1ccc(C2Nc3cccc4cccc(c34)N2)cc1 | -4.55% |
| Cc1cccc(C)c1-n1c(C)cc(/C=C2\C(=O)NN(c3ccccc3)C2=O)c1C | -7.74% |
| CCOc1cc(C(=S)N2CCOCC2)ccc1O | -8.19% |
| CC(C)CC(=O)Nc1nnc(S(=O)(=O)N(C)c2ccc(Cl)cc2)s1 | -4.79% |
| Cn1c(Cc2cccs2)nnc1SCC(=O)Nc1ccccc1 | -7.01% |
| O=C(NNC(=O)c1ccc(Cl)cc1Cl)c1cccs1 | 74.9% (active) |
| C/C(=N\NC(=O)c1cc(-c2ccc(O)cc2)nc2ccccc12)c1cccnc1 | 6.02% |
